Bioassay records deposited in PubChem by National Center for Advancing Translational Sciences (NCATS).
In the library only some 19% were active in any assay of this set; here they are far more common.
HT1080-NT tox – kills 2HG-producing HT-1080-NT fibrosarcoma cells. AID 686970. HT-1080-NT fibrosarcoma viability, CellTiter-Glo ATP luminescence, 48 h. 360,000 tested, 1.6% active. Potency, µM (doses to about 46.1 µM), for the others: top-dose activity, negative = less viability, actives largely listed as cytotoxic;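 also: NT is the 2HG producing partner of a matched IDH1 knockdown line; potency is read from the fitted curve at half-maximal effect; 0% = DMSO-treated cells and -100% = media-only wells without cells; nearly all actives have a fitted effect of over 55% in size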
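HT-1080-NT; 750 cells/well; 5% FBS RPMI; 48 h compound, 37 degrees C; CellTiter-Glo luminescence; curve fitting and curve-class assignment.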
IL1B secr inh – inflammasome signaling inhibition, IL-1 beta readout; THP-1 LPS/ATP IL-1B secretion, AlphaLISA, 16 h; stronger effect = lower value; 360,000 tested, 4.7% active; activity change, % at 57.5 µM; in the data active = activity change below about -50%; inconclusive = mostly about -30% to -49%
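Secreted IL-1B measured by AlphaLISA bead assay after 16 h compound exposure of THP-1 cells; compounds (final up to 57.5 uM) added 1 h before LPS (250 ng/mL) and ATP (1.25 mM) stimulation; lower signal means less secretion.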
ELG1 repair inh – inhibitors of ELG1-dependent DNA repair in HEK293T cells. HEK293T ELG1-luciferase reporter, luminescence, 16 h; DNA damage induced by 5-fluorouridine. Potency, µM (doses to about 46.1 µM), without a hit: top-dose activity change, negative = inhibition, hits mostly inhibitors. 330,000 tested, 2.3% active; also: potency is read from the fitted curve at half-maximal effect; nearly all actives have a fitted effect of over 55% in size
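Overnight (16 hr) co-exposure of 2,000 cells/well to 5-fluorouridine and compound at 37 °C preceded detection. Luciferase was quantified via ONE-Glo luminescence; loss of signal denotes inhibition.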
HT1080 IDH1KD tx – toxicity to HT-1080 IDH1 knockdown cells (counter line) | HT-1080 IDH1 knockdown viability, ATP luminescence, 48 h | AID 686971 | 360,000 tested, 2% active | Potency, µM (series often up to 46.1 µM), without a hit: at the top dose activity, negative = toxicity, most hits filed as cytotoxic;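 also: potency is read from the fitted curve at half-maximal effect; 0% = DMSO wells and -100% = cell-free medium wells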
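Knockdown cells (IDH1KD HT-1080) received compounds 2 h after plating at 750 cells/well and were kept 48 h at 37 °C in 5% FBS RPMI. A CellTiter-Glo luminescence read gave % activity for curve fitting.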
DT40 TDP1 CPT – growth inhibition of DT40 Tdp1-/-;hTDP1 cells with camptothecin (screen for TDP1 inhibitors); chicken DT40 Tdp1-/-;hTDP1 cells + 20 nM CPT, ATP luminescence, 48 h; Potency, µM (highest dose often 46.2 µM), inactives show at the highest dose activity change, negative = growth inhibition, actives largely listed as inhibitors; 420,000 tested, 12% active; AID 686979; also: potency is read from the fitted curve at half-maximal effect; nearly all actives have a fitted effect of over 55% in size
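Chicken DT40 Tdp1-/- cells stably complemented with human TDP1 were seeded at 400 cells/well in medium containing 20 nM camptothecin, exposed to pin-transferred compounds, and grown at 37 °C for at least 48 hr. Viability was read as ATP luminescence.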
DT40 TDP1 no CPT – qHTS for Inhibitors of human tyrosyl-DNA phosphodiesterase 1 (TDP1): qHTS in cells in absence of CPT; DT40 Tdp1-/- hTDP1 cells, no CPT, ATP luminescence, 48 h; Potency, µM (top dose mostly 46.2 µM), inactives show at the highest dose activity change, negative = growth inhibition, most hits filed as inhibitors; 420,000 tested, 15% active; AID 686978, 2013; also: potency is read from the fitted curve at half-maximal effect; nearly all actives have a fitted effect of over 55% in size
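Chicken DT40 Tdp1-/- cells stably complemented with human TDP1 were seeded at 400 cells/well with DMSO in place of 20 nM camptothecin. After compound pinning, cells grew at least 48 hr at 37 °C; viability read by CellTiter-Glo luminescence.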
* hit, by the source's call. Unless noted, calls follow the shape of the dose curve; as a rule, active = well fitted curve in the direction sought with a large enough effect; inconclusive = small, poorly fitted or top-dose-only effect, or another doubt; inactive = no such curve, though single readings can be large; an effect the other way counts as inactive or inconclusive. Unless noted, % is scaled to controls: 0 for no effect and ±100 for the full control effect.

Results for CC(NC(=O)COC(=O)c1ccc[nH]c1=O)c1ccccc1 (centres undefined) ?
HT1080-NT tox: 4.4%; IL1B secr inh: 8.7; ELG1 repair inh: 6.9%; HT1080 IDH1KD tx: 11.1%; DT40 TDP1 CPT: -6.7%; DT40 TDP1 no CPT: -16.3%

What do the screens show for `CCCOc1ccc(-c2cccc(NS(=O)(=O)c3ccc(CC)cc3)c2)nn1`?
DT40 TDP1 CPT: 16.4µM*; DT40 TDP1 no CPT: 18.4µM*

What do the screens show for `CC1(C)C(=O)Nc2ccccc2N1C(=O)COC(=O)c1ccc(Cl)c(S(=O)(=O)NCc2ccccc2)c1`?
HT1080-NT tox: -4.8%; IL1B secr inh: -0.7; ELG1 repair inh: 20.6µM*; HT1080 IDH1KD tx: 0.5%; DT40 TDP1 CPT: inconclusive; DT40 TDP1 no CPT: inconclusive

How did Cc1ccccc1NC(=O)CCc1c(C)nc2c(c1C)c(=O)n(C)c(=O)n2C do in these assays?
DT40 TDP1 CPT: 3.5%; DT40 TDP1 no CPT: inconclusive

What do the screens show for `CCCn1c(CCC(=O)Nc2ccccc2OC)nc2cccnc21`?
DT40 TDP1 CPT: -18.8%; DT40 TDP1 no CPT: inconclusive

What do the screens show for `CC(=O)OC(C(=O)NCc1ccc(F)cc1)c1ccccn1` (centres undefined)?
HT1080-NT tox: 10.5%; IL1B secr inh: 23.7; ELG1 repair inh: 0.0%; HT1080 IDH1KD tx: 12.7%; DT40 TDP1 CPT: 5.8%; DT40 TDP1 no CPT: -5.0%

Results for CC(C)c1ccc(NC(=O)CN2C(=O)NC(Cc3c[nH]c4ccccc34)C2=O)cc1 (centres undefined) ?
HT1080-NT tox: inconclusive; IL1B secr inh: -58.9*; ELG1 repair inh: -7.6%; HT1080 IDH1KD tx: inconclusive; DT40 TDP1 CPT: inconclusive; DT40 TDP1 no CPT: 16.4µM*

Results for CCc1cccc(NC(=O)c2ccc(CNS(=O)(=O)c3ccc4c(c3)C(C)(C)C(=O)N4C)cc2)c1 ?
DT40 TDP1 CPT: inconclusive; DT40 TDP1 no CPT: 16.4µM*

What do the screens show for `CC(C)(C)NC(=O)CN(C(=O)c1snc(C(=O)NC2CCCCC2)c1N)c1ccccc1F`?
HT1080-NT tox: -10.9%; IL1B secr inh: inconclusive; ELG1 repair inh: -24.5%; HT1080 IDH1KD tx: -15.2%; DT40 TDP1 CPT: inconclusive; DT40 TDP1 no CPT: 20.6µM*

How did CCc1nc2c(OCCOc3ccc(F)cc3)cccn2c1N(C)C(=O)c1ccc(OC)cc1 do in these assays?
HT1080-NT tox: -9.1%; IL1B secr inh: -23.6; HT1080 IDH1KD tx: 8.0%; DT40 TDP1 CPT: inconclusive; DT40 TDP1 no CPT: inconclusive

Results for COc1ccc(Cc2nc3ccc(C(=O)NC(C)c4cnn(C)c4)cc3o2)cc1 (centres undefined) ?
HT1080-NT tox: -3.3%; IL1B secr inh: -11.8; ELG1 repair inh: -6.4%; HT1080 IDH1KD tx: -1.1%; DT40 TDP1 CPT: -20.1%; DT40 TDP1 no CPT: -12.1%

How did CCOC(=O)C1=C(C)n2c(s/c(=C/c3cccc([N+](=O)[O-])c3)c2=O)=NC1c1ccc(O)c(OC)c1 (centres undefined) do in these assays?
HT1080-NT tox: -14.6%; IL1B secr inh: -78.2*; ELG1 repair inh: inconclusive; HT1080 IDH1KD tx: inconclusive; DT40 TDP1 CPT: 16.4µM*; DT40 TDP1 no CPT: 16.4µM*

Results for COc1cc(OC)cc(C(=O)NNC(=S)Nc2ccc(S(N)(=O)=O)cc2)c1 ?
HT1080-NT tox: inconclusive; IL1B secr inh: 38.2; ELG1 repair inh: 0.0%; HT1080 IDH1KD tx: inconclusive; DT40 TDP1 CPT: 26.5%; DT40 TDP1 no CPT: -10.3%

Results for CC(=O)N1CC(C(=O)Nc2ccc3c(c2)OCO3)Oc2ccccc21 (centres undefined) ?
HT1080-NT tox: -3.6%; IL1B secr inh: 7.3; ELG1 repair inh: inconclusive; HT1080 IDH1KD tx: 9.5%; DT40 TDP1 CPT: -11.2%; DT40 TDP1 no CPT: -0.7%

How did COc1ccc(N2CCN(C(=O)CN(c3ccc(OC)cc3)S(=O)(=O)c3ccccc3)CC2)cc1 do in these assays?
HT1080-NT tox: -0.9%; IL1B secr inh: -0.1; ELG1 repair inh: -2.7%; HT1080 IDH1KD tx: -2.3%; DT40 TDP1 CPT: 13µM*; DT40 TDP1 no CPT: 23.1µM*

Results for Fc1ccc(Nc2nc(SCc3cccc(F)c3)nc3ccccc23)cc1 ?
DT40 TDP1 CPT: 14.6µM*; DT40 TDP1 no CPT: 16.4µM*

What do the screens show for `COC(C(=O)N1CCC(CCC(=O)Nc2ccccc2)CC1)c1ccccc1` (centres undefined)?
HT1080-NT tox: -5.3%; IL1B secr inh: 11.8; ELG1 repair inh: inconclusive; HT1080 IDH1KD tx: -9.5%; DT40 TDP1 CPT: 20.6µM*; DT40 TDP1 no CPT: 9.2µM*
